Drawing on PubChem BioAssay AID624301 (The Scripps Research Institute Molecular Screening Center, 2012), this text covers outcome for two compounds.

This assay has as its target DAX1 (UniProt P51843). The assay is described as follows: DAX1 inhibitors in Gal4 CAT reporter cells – cell-based, CAT activity, absorbance, powder samples, DAX1 inhibitor project, dose response (AID 624301). As to conditions: HEK293 Gal4-DAX1 CAT reporter, ELISA absorbance; CAT reporter with DAX1, at 100 µM (top of the series).

The source made the active and inactive calls.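 Rule for the calls: active = relative activity ratio in the reporter plus Dax-1 wells above 5 or under 0.1 at any tested dose; inactive = ratio stays between 0.1 and 5 at every dose.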

DAX1, sequence (P51843 whole entry, looked up, the tested form may be a part): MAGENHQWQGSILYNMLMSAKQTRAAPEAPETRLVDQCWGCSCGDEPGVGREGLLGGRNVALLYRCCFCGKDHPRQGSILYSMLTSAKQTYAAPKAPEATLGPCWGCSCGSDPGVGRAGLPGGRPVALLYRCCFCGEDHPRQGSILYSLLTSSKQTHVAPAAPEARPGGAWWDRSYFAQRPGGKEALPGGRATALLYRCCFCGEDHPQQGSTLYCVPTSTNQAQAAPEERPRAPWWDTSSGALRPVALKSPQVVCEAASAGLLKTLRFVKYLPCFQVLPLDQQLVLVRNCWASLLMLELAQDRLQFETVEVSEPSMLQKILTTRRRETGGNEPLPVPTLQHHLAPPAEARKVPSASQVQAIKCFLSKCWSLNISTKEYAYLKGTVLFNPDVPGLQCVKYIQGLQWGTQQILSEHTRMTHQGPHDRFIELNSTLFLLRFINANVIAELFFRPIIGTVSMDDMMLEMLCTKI

On to `Cn1c(=O)n(C)c2cc(C(=O)Nc3ccc4c(c3)OCCO4)ccc21`, for which the outcome was inactive.

For the compound `Cn1c(=O)n(C)c2cc(C(=O)Nc3ccc4c(c3)OCO4)ccc21`, the compound was called inactive.
